Shown are actives, neighbours in structure and some others; about 3.4% of the full set was active somewhere.
AI-2 QS modul – Vibrio harveyi AI-2 quorum sensing modulators, primary screen, JMH597 strain, luminescence/OD600 ratio. Vibrio harveyi JMH597 AI-2 luminescence/OD600 ratio, 9 h; hits give low values; strain lacks LuxN and CqsS sensors; 0 = neutral-control median. activity change, % at 7.5 µM. 0.4% of 300,000 active. AID 2094, 2009; in the data active = activity change below about -75%, passing the limit was not always enough; inconclusive = no clear call, values can overlap the other calls;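 note: luminescence divided by OD600 gain over 9 h not by final OD600 alone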
HSP90 refold inh – HSP90 inhibitors, primary screen, cell lysate, luminescence; Heat shock protein HSP 90 (rabbit reticulocyte lysate; luciferase refolding); Rabbit reticulocyte lysate, luciferase refolding luminescence, 3 h; inhibition, % at 5.6 µM; 0.91% of 290,000 active; AID 1789, 2009;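 active = inhibition above the screen-wide mean plus 3 SD, computed separately per campaign, cut at about 16% in these data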;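 note: inhibitors lower the luminescence because luciferase stays unfolded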
FXN GAA850 act – FXN promoter activators, primary screen, cell-based, luciferase luminescence, HEK293 lucGAA850 | HEK293 lucGAA850 FXN promoter luciferase reporter, 24 h; percent of 10 µM SAHA response | activation, % at 6 µM | 0.56% of 360,000 active;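 active = activation above the average of all compounds screened plus 3 SD, cutoff fixed separately per campaign, cut at about 7.5% in these data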
PG9 binder – binders of HIV-1 gp120 antibody PG9, primary screen, biochemical, TR-FRET | TR-FRET gp120-PG9 antibody binding | inhibition, % at 6.7 µM | 0.43% of 360,000 active | AID 624416, 2012; in the data active = inhibition above about 8.5%
SMARCA2 activ – SMARCA2 (BRM) function activators, primary screen, cell-based, luminescence, high throughput. MG213 cells, MMTV-luciferase reporter, dexamethasone, overnight. activation, % at 9.1 µM. 1% of 370,000 active; in the data active = activation above about 7.8%
HSF1 inhib – HSF1 inhibitors in luciferase reporter cells, primary screen, cell-based, NIH3T3, luminescence. NIH3T3-HGL HSE-luciferase, MG132-induced, luminescence 8 h; hits give low values. activity change, negative = inhibition, % at 7.5 µM (by protocol). 0.77% of 300,000 active;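 active = more than half of replicate wells show activity change below -50%, luminescence cut by over half; inconclusive = some wells, but at most half, below -50%; inactive = no replicate well below -50%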;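 note: luciferase reports HSF-1 transcriptional activity via heat shock element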
Of the large screens only hits and unclear results are named; the others gave an inactive call.

Cc1nnc(-c2cnn(-c3ccccc3)c2N)n1Cc1cccc(C(F)(F)F)c1	HSF1 inhib -60.2
Cc1cc(C)cc(N2C(=O)CN(Cc3ccccc3)C2=S)c1	HSF1 inhib -77.8
CC(C)[C@@H](C)/C=C/[C@@H](C)[C@H]1CC[C@@H]2[C@]1(C)CCC1[C@]23C=C[C@]2(C[C@@H](O)CC[C@]12C)N(c1ccc(F)cn1)O3 (stereo partly specified)	none (no result: AI-2 QS modul, HSP90 refold inh, FXN GAA850 act, HSF1 inhib)
O=C1CNC(=O)c2c(nc3n2CCC3)N1	SMARCA2 activ 7.8 (no result: HSF1 inhib)
c1cc2c(cc1C1=NNC(=NC3CC3)SC1)OCCO2	HSP90 refold inh 76.3
CCCOc1ccc(CCC(=O)N/N=C/c2ccc([N+](=O)[O-])o2)cc1	AI-2 QS modul -224
COC(=O)[C@]12C[C@H](CC(=O)NCc3cccc4ccccc34)C(=O)N(Cc3cccc4ccccc34)C1=C[C@H](COCc1ccccc1)O[C@@H]2C	none (no result: AI-2 QS modul, HSP90 refold inh, FXN GAA850 act, PG9 binder, HSF1 inhib)
CCN(C(=O)c1ccc2c(SCC(=O)O)c3c(nc2c1)CCC3)c1cc(Cl)ccc1OC	HSF1 inhib -73
O=C(CN1C(=O)NC2(CCOc3ccccc32)C1=O)c1ccc(Cl)cc1 (stereo unspecified)	none (no result: HSP90 refold inh)
O=c1o[nH]c(-c2ccccc2)c1-c1ccccc1	HSF1 inhib -60 (no result: HSP90 refold inh)
O=C(CSc1ccccn1)Nc1ccc(NC(=O)CSc2ccccn2)cc1	none
CCCCNC(=O)C[C@H]1C[C@@]2(C(=O)OC)C(=C[C@H](C(C)(C)C)O[C@@H]2C)N(Cc2ccccc2)C1=O	none (no result: AI-2 QS modul, HSP90 refold inh, FXN GAA850 act, HSF1 inhib)
CCn1ncc(Br)c1C(=O)Nc1sc2c(c1C(N)=O)CCC2	none
CC1CCCN(C(=O)c2ccc3c(=O)n4nc(Nc5ccccc5)sc4nc3c2)C1 (stereo unspecified)	none (no result: AI-2 QS modul, HSP90 refold inh, HSF1 inhib)
Oc1ccc(Cl)c2cccnc12	none (no result: AI-2 QS modul, HSP90 refold inh, HSF1 inhib)
S=C(NCc1ccccc1)Nc1cccc(Cl)c1	AI-2 QS modul -78 (no result: HSF1 inhib)
Oc1ccccc1CNc1ccc(OC(F)(F)F)cc1	HSF1 inhib -59.6
COc1ccc2c(C)c(CCC(=O)NC3CC3)c(=O)oc2c1	none
CCOc1ccc(-n2c(SCC(=O)Nc3ccc(S(=O)(=O)Nc4nccs4)cc3)nnc2-c2ccc(C(C)(C)C)cc2)cc1	none (no result: AI-2 QS modul, HSP90 refold inh, FXN GAA850 act, PG9 binder, HSF1 inhib)
Cc1cc(Cl)ccc1NC(=O)/N=C1/NC(=O)CS1	none (no result: AI-2 QS modul, HSP90 refold inh, FXN GAA850 act, HSF1 inhib)
Cc1cc(Cl)c2ccc3ccccc3c2n1	none
CC(C)N(C(=O)[C@H]1CC(CC(=O)NCCCn2ccnc2)C(=O)N2CCc3c([nH]c4ccccc34)[C@]12C)C(C)C (stereo partly specified)	none (no result: AI-2 QS modul, HSP90 refold inh, HSF1 inhib)
COc1ccc2nc(N=Nc3ccc(N(C)C)cc3)sc2c1	HSP90 refold inh 25.5 (no result: AI-2 QS modul, HSF1 inhib)
CCOC(=O)Cn1c(CCC(=O)O)ccc1-c1ccc(F)cc1	HSF1 inhib -77.2
O=C(NCCc1ccccc1)C(=O)NCC1OCCCN1S(=O)(=O)c1cc(F)ccc1F (stereo unspecified)	HSP90 refold inh 16.2
CC(C)(C)n1ncc2c(=O)n(CC(=O)NCc3ccc(F)cc3)cnc21	HSP90 refold inh 16.4
COC(=O)c1c(C)[nH]c(/C=N/Nc2ccccc2)c1C	SMARCA2 activ 14.7
COC(=O)c1ccc(NC(=O)c2ccc(NS(=O)(=O)c3cccc4cccnc34)cc2)cc1	HSP90 refold inh 16.8 (no result: PG9 binder, SMARCA2 activ)
CCOc1ccc(NC(=O)C(C)SC(N)=O)cc1 (stereo unspecified)	HSF1 inhib -60
Cc1ccccc1C(=O)N(C)[C@H]1C[C@H]2c3[nH]c4c(-c5ccccc5)cccc4c3CCN2C(=O)[C@H]1[C@H](C)O	none (no result: AI-2 QS modul, HSP90 refold inh, FXN GAA850 act, HSF1 inhib)
Cc1ccccc1OCC(=O)N/N=C/c1ccc([N+](=O)[O-])o1	none
CCOC(=O)N/N=C\c1ccc([N+](=O)[O-])o1	AI-2 QS modul -89
O=C(CCl)N(c1ccccc1)c1c[nH]c2ccccc12	none
CN1CCc2c(sc(NC(=O)c3ccc([N+](=O)[O-])o3)c2C(N)=O)C1	AI-2 QS modul -102
O=c1c2c3c(sc2nc(NCCO)n1Cc1ccco1)CCCCC3	HSF1 inhib -57
C/C(=N\Nc1nc2ccccc2[nH]1)c1ccccn1	AI-2 QS modul -87, HSP90 refold inh 19
Cc1ccc(C(=O)NNC(=S)NC(=O)c2ccc(Cl)cc2)cc1	AI-2 QS modul -127.1
Cc1ccc2cccc(OCCCOc3ccccc3F)c2n1	none
O=C(O)c1cccc(-n2cccc2/C=C2/NC(=O)N(c3cccc(Cl)c3)C2=O)c1	none
Cc1cccc(NC(=O)C2CCN(c3nnc(-n4cccc4)s3)CC2)c1C	none (no result: AI-2 QS modul, HSP90 refold inh, FXN GAA850 act, PG9 binder, HSF1 inhib)
C#CCNC(=O)C[C@H]1C[C@@]2(C(=O)OC)C(=C[C@H](C(C)C)O[C@@H]2C2CC2)N(Cc2ccc(Cl)cc2Cl)C1=O	none (no result: AI-2 QS modul, HSP90 refold inh, FXN GAA850 act, PG9 binder, HSF1 inhib)
CC(C)CCN(C(=O)CNC(=O)c1cccs1)C(C(=O)NC1CCCCC1)c1cccnc1 (stereo unspecified)	HSF1 inhib -70
COc1ccc(CN2CCC(CNC(=O)Nc3ccc(C)c(F)c3)CC2)cc1	none (no result: AI-2 QS modul, HSP90 refold inh, FXN GAA850 act, PG9 binder, HSF1 inhib)
COc1ccc(/C=N/Nc2nncc3ccccc23)cc1	SMARCA2 activ 8.5
COc1cc(OC)cc(-c2cc3nc(C)c(CCC(=O)NCc4ccccc4)c(C)n3n2)c1	HSF1 inhib -57
CCN(CC)S(=O)(=O)c1cccc(NC(=O)CCNC(=O)NC23CC4CC(CC(C4)C2)C3)c1	HSF1 inhib -65.7 (no result: HSP90 refold inh, PG9 binder, SMARCA2 activ)
O=S(=O)(/N=C(\c1ccccc1)N1CCOCC1)c1ccc(Cl)cc1	none
COC(=O)C1CCC(CNC(=O)C(Cc2ccc3c(c2)OCO3)NC(C)=O)CC1 (stereo unspecified)	none (no result: AI-2 QS modul, HSP90 refold inh, FXN GAA850 act, PG9 binder, HSF1 inhib)
Cc1ccc(C)c(N2CCN(C(=O)c3cc(S(=O)(=O)N4CCCC4)cn3C)CC2)c1	HSF1 inhib -68
COc1ccc(NC(=S)Nc2ccc(F)cc2)c(OC)c1	HSF1 inhib -52
O=C(O)C1CCCN1C(=O)c1cccc(Cl)c1 (stereo unspecified)	none (no result: AI-2 QS modul, HSP90 refold inh, FXN GAA850 act, HSF1 inhib)
Cc1cc(OCC(=O)NC2CCCCC2)ccc1Cl	none
O=C(C1CCCN(S(=O)(=O)Cc2ccccc2)C1)N1CCc2ccccc21 (stereo unspecified)	HSF1 inhib -58
Cc1ccc(N=Nc2ccc(O)c3ncccc23)cc1C	HSF1 inhib -51
COc1ccc(/C=C2\SC(N3CCCCC3)=NC2=O)cc1	none
COCCn1c(NC(=S)NC(=O)C23CC4CC(CC(C4)C2)C3)cc(=O)[nH]c1=O	FXN GAA850 act 12
COc1ccc(O)c(C2=Nc3ccccc3N=C(c3cccs3)C2)c1	HSF1 inhib -63.0
CCCCCCCC(=O)N/N=C/c1ccc([N+](=O)[O-])o1	AI-2 QS modul -132
COc1cc(NS(=O)(=O)c2ccc(NC(=S)NC(=O)c3sc4ccccc4c3Cl)cc2)ncn1	SMARCA2 activ 11 (no result: AI-2 QS modul, HSF1 inhib)
CC(=O)c1ccc(NC(=O)C2CCN(S(=O)(=O)c3cccc4cccnc34)CC2)cc1	HSF1 inhib -62.2
O=C(NCCc1cccnc1)c1cc(COc2ccc(F)cc2F)on1	AI-2 QS modul -75.7
COc1ccc(NC(=O)CCCn2c(=O)oc3ccccc32)cc1Cl	SMARCA2 activ 7.8

Source: PubChem BioAssay
